Inconclusive results are not listed. A number with no mark means an inactive call. Active and inactive are the calls of the source. Calls follow the shape of the dose curve; as a rule, active = well fitted inhibition curve with a large enough effect; inconclusive = small, poorly fitted or top-dose-only effect; inactive = flat fitted curve, though single readings scatter.
tested on: TAB165; experiment: qHTS profiling for inhibitors of Plasmodium falciparum proliferation (AID 504749); also: nearly all actives have a fitted effect of over 60% in size;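 as to activity, negative = inhibition: 0% = DMSO vehicle and full inhibition = artemisinin control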; settings: P. falciparum in erythrocytes, SYBR Green DNA, 72 h; series mostly up to 28.7 µM; activity, negative = inhibition: at the top concentration
Summary of the method: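 Each compound contacts P. falciparum-infected red blood cells for 72 h at 37 C; lysis buffer (Tris, EDTA, saponin, Triton X, SYBR Green I) is added and fluorescence measured next morning; values normalized to controls.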
Potency is read from the fitted curve at half-maximal effect.

| Structure (SMILES) | Potency | activity, negative = inhibition |
| --- | --- | --- |
| CN(C)CCCN1c2ccccc2Sc2ccc(Cl)cc21 | 8.91 µM (active) |  |
| CN(C)CCN(Cc1ccccc1)c1ccccn1 |  | -22.9% |
| CCCCN(CCCC)CC(O)c1cc(Cl)cc2c1-c1ccc(Cl)cc1/C2=C/c1ccc(Cl)cc1 (stereo not drawn) | 0.0079 µM (active) |  |
| CC(=O)c1ccc2c(c1)N(CCCN(C)C)c1ccccc1S2 |  | -25.6% [at 12.8 µM] |
| CSc1ccc2c(c1)N(CCC1CCCCN1C)c1ccccc1S2 (stereo not drawn) | 12.6 µM (active) |  |
| CN1CCN(C2Cc3ccccc3Sc3ccc(Cl)cc32)CC1 (stereo not drawn) | 12.6 µM (active) |  |
| O=C(O)CN1C(=O)c2cccc3cccc(c23)C1=O |  | 7.38% |
| Nc1ccc(S(=O)(=O)Nc2ccc(Cl)nn2)cc1 | 1 µM (active) |  |
| CC(C)(C)C(=O)C(Oc1ccc(Cl)cc1)n1ccnc1 (stereo not drawn) | 7.08 µM (active) |  |
| NC1CCN(c2cccc(Cl)n2)CC1 |  | -23.3% |
| Cc1ccc2nc(N)[nH]c(=O)c2c1Sc1ccncc1 | 2 µM (active) |  |
| Cc1c(O)cccc1C(=O)N[C@@H](CSc1ccccc1)[C@H](O)CN1C[C@H]2CCCC[C@H]2C[C@H]1C(=O)NC(C)(C)C | 10 µM (active) |  |
| Oc1ccc(C(O)CNCCCCCCNCC(O)c2ccc(O)c(O)c2)cc1O (stereo not drawn) | 11.2 µM (active) |  |
| CC(CN1c2ccccc2Sc2ccccc21)N(C)C (stereo not drawn) |  | 5.02% |
| CCCn1cnc2c1c(=O)n(CCCCC(C)=O)c(=O)n2C |  | -5.55% |
| CC(C(O)c1ccc(O)cc1)N1CCC(Cc2ccccc2)CC1 (stereo not drawn) | 8.91 µM (active) |  |
| CNCCC(Oc1ccc(C(F)(F)F)cc1)c1ccccc1 (stereo not drawn) | 11.2 µM (active) |  |
| NCCNCCNCCN |  | -0.86% |
| Nc1ncnc2c1ncn2[C@@H]1O[C@H](CO)[C@@H](O)[C@H]1O |  | 10% |
| CSc1ccc2c(c1)C(N1CCN(C)CC1)Cc1ccccc1S2 (stereo not drawn) | 12.6 µM (active) |  |
| COCCOC(=O)C1=C(C)NC(C)=C(C(=O)OC/C=C/c2ccccc2)C1c1cccc([N+](=O)[O-])c1 (stereo not drawn) | 12.6 µM (active) |  |
| COc1ccc2[nH]c(S(=O)Cc3ncc(C)c(OC)c3C)nc2n1 (stereo not drawn) | 7.94 µM (active) |  |
| CCN(CC)CCNC(C(=O)OCCC(C)C)c1ccccc1 (stereo not drawn) | 10 µM (active) |  |
